Experimental findings from the supplement of paper PMC10849652 are described below.

Of roughly 7,900 targets only a part is listed; those with a hit were picked by preference. About 0.6% of all pairs of compound and target were hits. Unmarked numbers belong to inactive results.

Chain of YIPF4 (Q9BSR8 whole entry, looked up): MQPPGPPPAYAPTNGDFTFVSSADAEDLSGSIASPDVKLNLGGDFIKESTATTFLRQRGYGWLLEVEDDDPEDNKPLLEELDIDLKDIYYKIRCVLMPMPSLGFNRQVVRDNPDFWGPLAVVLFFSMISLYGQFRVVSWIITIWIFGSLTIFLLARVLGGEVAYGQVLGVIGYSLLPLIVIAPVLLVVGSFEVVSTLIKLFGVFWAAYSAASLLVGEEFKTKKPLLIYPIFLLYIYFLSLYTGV
Chain of YIPF5 isoform 3 (Q969M3 whole entry, looked up, canonical isoform): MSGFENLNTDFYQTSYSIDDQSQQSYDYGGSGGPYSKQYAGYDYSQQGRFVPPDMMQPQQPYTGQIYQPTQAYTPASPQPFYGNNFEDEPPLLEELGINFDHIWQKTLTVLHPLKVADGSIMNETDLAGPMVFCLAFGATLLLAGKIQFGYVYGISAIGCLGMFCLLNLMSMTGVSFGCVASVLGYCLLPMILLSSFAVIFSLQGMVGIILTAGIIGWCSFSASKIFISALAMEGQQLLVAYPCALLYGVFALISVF

One assay has as its target YIPF4 (UniProt Q9BSR8). The assay is described as follows: log2 fold change, soluble protein after heating vs DMSO (PISA); higher = thermal stabilisation; K562 cells, 10 uM, 30 min; active = over 0.2 and 3.5 SD of the protein, either way, in both replicates (recomputed). The procedure, abridged:
(§1)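 K562 cells at 2×10^6 cells/mL were treated with 10 μM compound for 30 min. Aliquots were heated for 3 min across 48°C-58°C, pooled, and extracted in PBS with 0.5% NP-40 at 4°C; soluble protein was the supernatant after 21,000xg for 90 min. Soluble protein was quantified by TMTpro 16plex LC-MS/MS with channel sums equalised, and reported as log2 fold change in thermal stability against DMSO controls, with values from duplicates.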
On to `NCC(=O)Nc1ccc(-n2nc(C(F)(F)F)cc2-c2ccc3c(ccc4ccccc43)c2)cc1`, for which the log2 fold change is -0.004.

On to `COc1ccc(Cn2ccc3ccc(C(=O)NO)cc32)cc1`, for which the log2 fold change is -0.098.

As to `COc1cc(C(=O)O)ccc1NC(=O)[C@@H]1N[C@@H](CC(C)(C)C)[C@](C#N)(c2ccc(Cl)cc2F)[C@H]1c1cccc(Cl)c1F` [idasanutlin], the log2 fold change was -0.049.

As to `C/C(=N\NC(=O)c1cccc(S(=O)(=O)N2CCOCC2)c1)c1cc(Cl)ccc1O`, the log2 fold change is -0.06.

Consider `Cc1ccc2c(=O)c3ccccc3n(CCCN)c2c1C`, for which the log2 fold change was 0.215.

Turning to `CCCCN(Cc1ccc(C(=O)NO)cc1)C(=O)Nc1ccccc1` [Nexturastat A], the log2 fold change is 0.021.

On to `COC(=O)[C@H](CCSC)NC(=O)c1ccc(NC[C@@H](N)CS)cc1-c1ccccc1`, for which the log2 fold change is 0.088.

Consider `O=C(CCCCCCNC(=O)c1cnc(N(c2ccccc2)c2ccccc2Cl)nc1)NO` [citarinostat], for which the log2 fold change was 0.042.

`Cc1ccc(-n2nc(C(C)(C)C)cc2NC(=O)Nc2ccc(OCCN3CCOCC3)c3ccccc23)cc1` [doramapimod]: the log2 fold change is 0.005.

Turning to `CC(C)(O)CC(=O)NCCn1ccc2ncnc(Nc3ccc(Oc4cccc(C(F)(F)F)c4)c(Cl)c3)c21`, the log2 fold change is -0.012.

Take `CC(C)(C)Cn1c(N)nc2ccc(-c3[nH]c(C(C)(C)C)nc3-c3ccc(F)cc3)nc21` [ralimetinib]: the log2 fold change was -0.099.

With `CC(C)c1cnn2c(NCc3ccccc3)cc(NCCCCCCN)nc12`, the log2 fold change was -0.032.

Take `NC(=O)c1cnc(N[C@@H]2CCCC[C@@H]2N)nc1Nc1cccc(-n2nccn2)c1`: the log2 fold change was 0.091.

For the compound `CC(C)N(C[C@H]1O[C@@H](n2cnc3c(N)ncnc32)[C@H](O)[C@@H]1O)[C@H]1C[C@@H](CCc2nc3cc(C(C)(C)C)ccc3[nH]2)C1` [pinometostat], the log2 fold change was -0.031.

With `C[C@@H](Oc1cc(-c2cnn(C3CCNCC3)c2)cnc1N)c1c(Cl)ccc(F)c1Cl` [crizotinib], the log2 fold change is 0.054.

With `O=C1NC(=NCc2cccs2)S/C1=C\c1ccc2ncccc2c1`, the log2 fold change was -0.006.

`Cc1cn(-c2cc(NC(=O)c3ccc(C)c(Nc4nccc(-c5cccnc5)n4)c3)cc(C(F)(F)F)c2)cn1` [nilotinib]: the log2 fold change is 0.046.

For the compound `Cc1cccc(-c2[nH]c(C(C)(C)C)nc2-c2ccc3nccnc3c2)n1`, the log2 fold change was -0.067.

Turning to `CN1CCc2c(c3ccccc3n2Cc2ccc(C(=O)NO)cc2)C1` [Tubastatin A], the log2 fold change is -0.028.

In the case of `CC[C@@H]1C(=O)N(C)c2cnc(Nc3ccc(C(=O)NC4CCN(C)CC4)cc3OC)nc2N1C1CCCC1`, the log2 fold change is 0.022.

Take `CNC(=O)c1ccc(Nc2ncc(C(F)(F)F)c(NCc3nccnc3N(C)S(C)(=O)=O)n2)cc1` [defactinib]: the log2 fold change was -0.016.

With `CN1CCC(CNc2ccc3ncc(-c4cccc(OC(F)(F)F)c4)n3n2)CC1`, the log2 fold change is 0.101.

With `NC1(Cc2ccc(Cl)cc2)CCN(c2ncnc3[nH]ccc23)CC1`, the log2 fold change is -0.016.

Regarding `Cn1cncc1[C@@](N)(c1ccc(Cl)cc1)c1ccc2c(c1)c(-c1cccc(Cl)c1)cc(=O)n2C` [tipifarnib], the log2 fold change was 0.31 (active).

For the compound `Cc1cc(Nc2cc(N3CCN(C)CC3)nc(Sc3ccc(NC(=O)C4CC4)cc3)n2)n[nH]1` [tozasertib], the log2 fold change is 0.079.

As for `O=C(Nc1cccc(Nc2ncc(Br)c(NCCc3cnc[nH]3)n2)c1)N1CCCC1`, the log2 fold change was -0.033.

With `c1cc(OCCN2CCCCC2)cc(-c2n[nH]c3ccc(-c4nnc[nH]4)cc23)c1`, the log2 fold change was -0.051.

For the compound `O=C1c2ccccc2-c2n[nH]c3cccc1c23`, the log2 fold change was 0.033.

As for `CC(=O)c1cnc2ccc(-c3cc(Cl)c(O)c(Cl)c3)nc2c1N[C@H]1CC[C@H](CN(C)C)CC1`, the log2 fold change is -0.197.

Turning to `O=C(Nc1nc2ccccc2n1CCN1CCOCC1)c1cccc([N+](=O)[O-])c1` [IRAK-1-4 Inhibitor I], the log2 fold change is 0.093.

Another assay concerns the target YIPF5 isoform 3 (UniProt Q969M3). The assay is described as above. An outline of the steps:
as §1
Take `NCC(=O)Nc1ccc(-n2nc(C(F)(F)F)cc2-c2ccc3c(ccc4ccccc43)c2)cc1`: the log2 fold change was 0.021.

On to `COc1ccc(Cn2ccc3ccc(C(=O)NO)cc32)cc1`, for which the log2 fold change is -0.065.

Consider `COc1cc(C(=O)O)ccc1NC(=O)[C@@H]1N[C@@H](CC(C)(C)C)[C@](C#N)(c2ccc(Cl)cc2F)[C@H]1c1cccc(Cl)c1F` [idasanutlin], for which the log2 fold change was -0.051.

For the compound `C/C(=N\NC(=O)c1cccc(S(=O)(=O)N2CCOCC2)c1)c1cc(Cl)ccc1O`, the log2 fold change is 0.016.

With `Cc1ccc2c(=O)c3ccccc3n(CCCN)c2c1C`, the log2 fold change is -0.006.

`CCCCN(Cc1ccc(C(=O)NO)cc1)C(=O)Nc1ccccc1` [Nexturastat A]: the log2 fold change was 0.091.

Regarding `COC(=O)[C@H](CCSC)NC(=O)c1ccc(NC[C@@H](N)CS)cc1-c1ccccc1`, the log2 fold change was 0.046.

Regarding `O=C(CCCCCCNC(=O)c1cnc(N(c2ccccc2)c2ccccc2Cl)nc1)NO` [citarinostat], the log2 fold change is 0.023.

For `Cc1ccc(-n2nc(C(C)(C)C)cc2NC(=O)Nc2ccc(OCCN3CCOCC3)c3ccccc23)cc1` [doramapimod], the log2 fold change is 0.041.

Consider `CC(C)(O)CC(=O)NCCn1ccc2ncnc(Nc3ccc(Oc4cccc(C(F)(F)F)c4)c(Cl)c3)c21`, for which the log2 fold change is -0.094.

For `CC(C)(C)Cn1c(N)nc2ccc(-c3[nH]c(C(C)(C)C)nc3-c3ccc(F)cc3)nc21` [ralimetinib], the log2 fold change is -0.292.

As for `CC(C)c1cnn2c(NCc3ccccc3)cc(NCCCCCCN)nc12`, the log2 fold change is 0.008.

As to `NC(=O)c1cnc(N[C@@H]2CCCC[C@@H]2N)nc1Nc1cccc(-n2nccn2)c1`, the log2 fold change was -0.016.

Take `CC(C)N(C[C@H]1O[C@@H](n2cnc3c(N)ncnc32)[C@H](O)[C@@H]1O)[C@H]1C[C@@H](CCc2nc3cc(C(C)(C)C)ccc3[nH]2)C1` [pinometostat]: the log2 fold change was 0.016.

With `C[C@@H](Oc1cc(-c2cnn(C3CCNCC3)c2)cnc1N)c1c(Cl)ccc(F)c1Cl` [crizotinib], the log2 fold change is 0.081.

On to `O=C1NC(=NCc2cccs2)S/C1=C\c1ccc2ncccc2c1`, for which the log2 fold change is -0.008.

As to `Cc1cn(-c2cc(NC(=O)c3ccc(C)c(Nc4nccc(-c5cccnc5)n4)c3)cc(C(F)(F)F)c2)cn1` [nilotinib], the log2 fold change was 0.021.

Consider `Cc1cccc(-c2[nH]c(C(C)(C)C)nc2-c2ccc3nccnc3c2)n1`, for which the log2 fold change is -0.073.

As for `CN1CCc2c(c3ccccc3n2Cc2ccc(C(=O)NO)cc2)C1` [Tubastatin A], the log2 fold change is -0.103.

For the compound `CC[C@@H]1C(=O)N(C)c2cnc(Nc3ccc(C(=O)NC4CCN(C)CC4)cc3OC)nc2N1C1CCCC1`, the log2 fold change was 0.088.

Turning to `CNC(=O)c1ccc(Nc2ncc(C(F)(F)F)c(NCc3nccnc3N(C)S(C)(=O)=O)n2)cc1` [defactinib], the log2 fold change is -0.019.

As to `CN1CCC(CNc2ccc3ncc(-c4cccc(OC(F)(F)F)c4)n3n2)CC1`, the log2 fold change was -0.288.

For the compound `NC1(Cc2ccc(Cl)cc2)CCN(c2ncnc3[nH]ccc23)CC1`, the log2 fold change was 0.126.

Turning to `Cn1cncc1[C@@](N)(c1ccc(Cl)cc1)c1ccc2c(c1)c(-c1cccc(Cl)c1)cc(=O)n2C` [tipifarnib], the log2 fold change was -0.059.

Consider `Cc1cc(Nc2cc(N3CCN(C)CC3)nc(Sc3ccc(NC(=O)C4CC4)cc3)n2)n[nH]1` [tozasertib], for which the log2 fold change is -0.089.

As to `O=C(Nc1cccc(Nc2ncc(Br)c(NCCc3cnc[nH]3)n2)c1)N1CCCC1`, the log2 fold change is 0.033.

For the compound `c1cc(OCCN2CCCCC2)cc(-c2n[nH]c3ccc(-c4nnc[nH]4)cc23)c1`, the log2 fold change was -0.043.

For the compound `O=C1c2ccccc2-c2n[nH]c3cccc1c23`, the log2 fold change was -0.153.

As for `CC(=O)c1cnc2ccc(-c3cc(Cl)c(O)c(Cl)c3)nc2c1N[C@H]1CC[C@H](CN(C)C)CC1`, the log2 fold change is 0.023.

Turning to `O=C(Nc1nc2ccccc2n1CCN1CCOCC1)c1cccc([N+](=O)[O-])c1` [IRAK-1-4 Inhibitor I], the log2 fold change is -0.035.
